Assay outcomes as filed in PubChem BioAssay.
In the library only some 2.7% were active in any assay of this set; here they are far more common.
HepG2 tox-1 = HepG2 cytotoxicity, counter-screen for TGF-b inhibitors; Potency, µM (titrated, usually from 46.1 µM), most hits filed as cytotoxic; HepG2 CAGA-GFP viability, ATP luminescence, 18 h; AID 588856; 410,000 tested, 0.76% active
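CellTiter-Glo luminescence gave cytotoxicity after 18 hours at 37 degrees C. The cells were HepG2 CAGA-GFP in 1% FBS DMEM, stimulated with 500 pg/mL TGF-beta after compound addition. %Activity was normalised to no-cell wells (complete cell-killing) and DMSO (no toxicity), and curves were fitted and classified.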
S2 tox = viability counter-screen for ATXN expression inhibitors; S2 cells (HEK-293 line with an ATXN2-luciferase reporter) viability, CellTiter-Fluor protease fluorescence, 24 h; 400,000 tested, 0.49% active; Potency, µM (doses to about 56.7 µM), actives largely listed as cytotoxic; AID 651635; further: nearly all actives have a fitted effect of over 40% in size
TGFb inhibitor = blocks TGF-b signaling. 410,000 tested, 1.2% active. AID 588855. HepG2 CAGA-GFP TGF-b/SMAD3 reporter, GFP fluorescence, 18 h; TGF-beta stimulated, 500 pg/mL final. Potency, µM (series often up to 46.1 µM), most hits filed as inhibitors; further: nearly all actives have a fitted effect of over 65% in size
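Inhibition was scored as loss of TGF-beta-induced (500 pg/mL final, 18 hours, 37 degrees C) GFP in HEPG2 cells carrying a CAGA-GFP reporter, in DMEM with 1% FBS. Well GFP was summed per cell; Activity was normalised to unstimulated and stimulated DMSO wells, then concentration-response fitting.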
12-LOX inh = ALOX12 (human) lipoxygenase inhibition | P18054 | purified 12hLO, xylenol orange hydroperoxide absorbance | Potency, µM (series often up to 108 µM), hits mostly inhibitors | 580,000 tested, 1.1% active
Target sequence (P18054 whole entry, looked up): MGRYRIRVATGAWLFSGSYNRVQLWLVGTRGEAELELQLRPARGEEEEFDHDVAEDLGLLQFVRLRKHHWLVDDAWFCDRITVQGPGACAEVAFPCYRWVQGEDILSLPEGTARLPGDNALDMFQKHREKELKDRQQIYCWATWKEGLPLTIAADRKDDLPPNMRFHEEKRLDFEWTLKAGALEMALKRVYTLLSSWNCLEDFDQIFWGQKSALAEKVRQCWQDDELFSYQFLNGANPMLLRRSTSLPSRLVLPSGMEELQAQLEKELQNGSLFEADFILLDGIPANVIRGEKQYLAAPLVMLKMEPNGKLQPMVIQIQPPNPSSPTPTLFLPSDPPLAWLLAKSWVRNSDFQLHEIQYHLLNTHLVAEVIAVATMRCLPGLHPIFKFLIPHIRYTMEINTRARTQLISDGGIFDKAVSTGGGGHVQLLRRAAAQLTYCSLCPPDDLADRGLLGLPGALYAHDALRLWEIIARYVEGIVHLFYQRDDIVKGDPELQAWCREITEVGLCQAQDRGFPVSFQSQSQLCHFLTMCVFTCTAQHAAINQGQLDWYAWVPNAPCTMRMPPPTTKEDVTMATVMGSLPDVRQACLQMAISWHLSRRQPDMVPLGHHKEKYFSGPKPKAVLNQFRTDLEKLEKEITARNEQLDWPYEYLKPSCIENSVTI
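Purified human 12hLO at 150 nM in 25 mM Hepes, 0.01% Triton X-100, pH 7.0, preincubated 15 min at room temperature with compound. Reaction started with 40 uM arachidonic acid, 30 min at room temperature. Hydroperoxide measured by Fe-xylenol orange, 573/405 nm absorbance ratio.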
ATXN2 expr inh = ATXN2 expression inhibition. 360,000 tested, 0.72% active. HEK-293 ATXN2-luciferase reporter, luminescence, 24 h. AID 1745845. Potency, µM (top dose mostly 57 µM), usual class: inhibitors; further: nearly all actives have a fitted effect of over 55% in size
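qHTS (up to 57 uM final) was run with 24 h compound exposure of reporter cells at 37 °C. Each well was multiplexed: SteadyGlo luminescence measured ATXN2-luciferase expression after a fluorogenic Gly-Phe-AFC viability readout (25 uM final).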
TGFb CAGA inh = confirmation of TGF-b signaling inhibitors in HepG2 reporter cells; shares compounds with TGFb inhibitor; HepG2 CAGA-GFP TGF-b reporter, GFP fluorescence, 18 h; cells stimulated with TGF-beta, 500 pg/mL; Potency, µM (top dose mostly 46.1 µM), most hits filed as inhibitors; 1,600 tested, 63% active; further: nearly all actives have a fitted effect of over 65% in size
HepG2 tox-2 = HepG2 cytotoxicity, TGF-b inhibitor counterscreen; shares compounds with TGFb inhibitor; 1,600 tested, 27% active; HepG2 CAGA-GFP viability, ATP luminescence, 18 h; cells stimulated with TGF-beta, 500 pg/mL; Potency, µM (titrated, usually from 46.1 µM), usual class: inhibitors; further: nearly all actives have a fitted effect of over 70% in size
TGFb CCL64 inh = blocks TGF-b signaling in CCL64 reporter cells. shares compounds with TGFb inhibitor. CCL64 CAGA-GFP reporter, TGF-b stimulated, GFP fluorescence, 18 h. Potency, µM (series often up to 46.1 µM), usual class: inhibitors. 1,600 tested, 41% active. AID 720536; further: nearly all actives have a fitted effect of over 65% in size
TGFb COP inh = TGF-b inhibition validated with COP promoter; 1,600 tested, 3% active; HepG2 COP-GFP TGF-b reporter, GFP fluorescence, 18 h; cells stimulated by added recombinant TGF-beta; Potency, µM (highest dose often 46.1 µM), actives largely listed as inhibitors; shares compounds with TGFb inhibitor; AID 720537; further: nearly all actives have a fitted effect of over 70% in size
Hits are given with their value; - = inactive; ? = inconclusive; . = no result given. The call rests on the fitted dose curve; in most records, active means well fitted curve in the direction sought with a large enough effect; inconclusive means small, poorly fitted or top-dose-only effect, or another doubt; inactive means no such curve, though single readings can be large; an effect the other way counts as inactive or inconclusive.

SMILES	HepG2 tox-1	S2 tox	TGFb inhibitor	12-LOX inh	ATXN2 expr inh	TGFb CAGA inh	HepG2 tox-2	TGFb CCL64 inh	TGFb COP inh
COc1ccc(Cl)cc1NC(=O)CN1c2ccccc2CC1C (centres undefined)	-	-	?	-	-	?	-	?	-
Cc1cc(C)nc(/N=C(\N)Nc2ccc(CC(=O)OC(C)C)cc2)n1	-	-	10µM	-	-	?	-	?	-
CCN(CCCNC(=O)c1cc2c(Cl)nc3ccccc3c2s1)Cc1ccccc1	-	?	-	?	?	.	.	.	.
CCC(=O)NC(c1ccc(OC)cc1)c1cc(Cl)c2cccnc2c1O (centres undefined)	-	-	7.9µM	-	?	-	?	8.2µM	-
CC(C)c1ccccc1NC(=O)Cn1c(/C=C/c2ccccc2)nc2ccccc21	13µM	?	10µM	.	-	-	?	?	-
Cc1cc(C)nc(/N=C(\N)Nc2ccc(OCc3ccccc3)cc2)n1	-	?	0.25µM	?	?	0.18µM	?	18µM	-
O=S(=O)(c1cccc(NC(=S)N2CCN(c3ccccc3F)CC2)c1)C(F)F	-	-	7.1µM	-	.	7.3µM	-	-	-
CC1(C(=O)Nc2cccc3cccnc23)CCN1Cc1csc2ccccc12 (centres undefined)	-	20µM	?	-	-	.	.	.	.
O=C(c1ccc(Cl)cc1)C(CN1CCCC1)c1ccccc1 (centres undefined)	-	.	7.9µM	-	.	3.7µM	8.2µM	2.6µM	?
O=C1C(Cl)=C(Nc2ccc3cn[nH]c3c2)C(=O)c2ccccc21	1.12µM	14.1µM	0.631µM	?	20µM	1.64µM	3.26µM	4.61µM	6.51µM
CN1CCC[C@H]1CCNc1ccc2c(=O)c3ccccc3n(C)c2c1	-	.	15.8µM	-	?	?	?	20.6µM	-
CC(C)C(=O)N(Cc1ccccn1)C1CC1	.	.	.	-	.	.	.	.	.
CCCNC(=O)CCc1ccc(C#N)cc1	.	.	.	-	.	.	.	.	.
COc1ccc(/C=C2\Cc3ccccc3C2=O)cc1OC	-	-	-	-	.	.	.	.	.
CCOc1ccc2nc(N3CCCC(C(=O)NCc4ccc(OC)cc4)C3)sc2c1 (centres undefined)	-	.	-	-	.	.	.	.	.
O=C(Nc1cc(S(=O)(=O)N2CCCCC2)ccc1O)c1ccccc1NS(=O)(=O)c1ccc(F)cc1	-	-	18µM	?	?	16µM	?	?	-
O=C1c2cccc3c([N+](=O)[O-])ccc(c23)C(=O)N1c1ccc(Cl)cn1	-	.	-	-	?	.	.	.	.
COc1ccc(-c2nc3c4ccccc4ccn3c2Cc2ccc(C)cc2)cc1OC	-	?	13µM	-	-	26µM	-	18µM	-
CC(=O)N1CCN(c2ccc(NC(=S)NC(=O)COc3ccc(C(C)(C)C)cc3)cc2)CC1	-	-	?	?	-	4.6µM	?	-	-
C=C(C)CNC(=S)NN=C1c2ccccc2-c2ccccc21	-	.	-	.	-	.	.	.	.
CCOC(=O)c1c(C)[nH]c(C(=O)CSc2nnc(-c3ccncc3)n2CC)c1C	-	-	?	-	-	.	.	.	.
O=C(O)CSc1ccc(Br)cc1	.	.	.	-	.	.	.	.	.
O=C(Nc1cccc(-n2cnnn2)c1)c1cc(Cl)ccc1Cl	-	-	16µM	-	-	?	?	-	-
